Experimental data: PubChem BioAssay (NCATS)
Inconclusive results are not listed. The source made the active and inactive calls. Calls follow the shape of the dose curve; as a rule, active = well fitted inhibition curve with a large enough effect; inconclusive = small, poorly fitted or top-dose-only effect; inactive = flat fitted curve, though single readings scatter.

Assays:
CRL-7250 = normal cell line; assay: Cytotoxic Profiling of Annotated Libraries Using Quantitative High-Throughput Screening (AID 1296008); conditions: Five cell lines viability, CellTiter-Glo ATP luminescence, 48-72 h; max response: active compounds read low; as to max response: % is scaled to controls: 0 for no effect and ±100 for the full control effect
Summary of the method: (§1)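 Cytotoxicity was measured as CellTiter-Glo ATP luminescence, read after 10 min at room temperature. Compound treatment of the cells lasted 48 or 72 hr at 37 degrees Celsius in a qHTS format.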

HEK293 = assay: as above; conditions: Five cell lines viability, CellTiter-Glo ATP luminescence, 48-72 h; max response: active compounds read low
Summary of the method: as §1

HaCat [1] = assay: as above; conditions: Five cell lines viability, CellTiter-Glo ATP luminescence, 48-72 h; max response: active compounds read low
Summary of the method: as §1

KB-3-1 = assay: as above; conditions: Five cell lines viability, CellTiter-Glo ATP luminescence, 48-72 h; max response: active compounds read low
Summary of the method: as §1

NIH3T3 = assay: as above; conditions: Five cell lines viability, CellTiter-Glo ATP luminescence, 48-72 h; max response: active compounds read low
Summary of the method: as §1

HACAT [2] = assay: qHTS assay to identify novel small-molecules to repurpose for Merkel cell carcinoma treatment (AID 1296009); conditions: MCC and control cell lines, CellTiter-Glo viability, 72 h; at 44.8 µM (top of the series) unless noted
Summary of the method: (§2)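 After compound transfer in DMSO, plates were kept 72 hr at 37 degree celsius. Luminescent ATP signal from CellTiter-Glo served as viability measure, normalized against DMSO and no-cell controls.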

HEK293T = assay: as above; conditions: MCC and control cell lines, CellTiter-Glo viability, 72 h; series mostly up to 44.8 µM
Summary of the method: as §2
Also: nearly all actives have a fitted effect of over 60% in size.

CC(=O)N1CCN(NC(=O)c2ccc(F)cc2)CC1
inactive: max response (CRL-7250) -0.968% | outcome (HEK293) | outcome (HaCat [1]) | max response (KB-3-1) 8.34% | max response (NIH3T3) -3.31% | outcome (HACAT [2]) | Potency (HEK293T)

COc1cc(/C=C/CO)ccc1O[C@@H]1O[C@H](CO)[C@@H](O)[C@H](O)[C@H]1O
inactive: max response (CRL-7250) -3.79% | outcome (HEK293) | outcome (HaCat [1]) | max response (KB-3-1) 9.42% | outcome (NIH3T3) | outcome (HACAT [2]) | Potency (HEK293T)

COc1ccccc1[C@@H]1C2=C(CC(C)(C)CC2=O)Nc2n[nH]c(C(F)(F)F)c21
inactive: max response (CRL-7250) 3.92% | outcome (HEK293) | outcome (HaCat [1]) | outcome (KB-3-1) | outcome (NIH3T3) | outcome (HACAT [2]) | Potency (HEK293T)

C/C(=C\CCC(C)(O)c1ccc(C)cc1)C(=O)O (centres undefined)
inactive: max response (CRL-7250) -2.36% | outcome (HEK293) | outcome (HaCat [1]) | outcome (KB-3-1) | max response (NIH3T3) 0.595% | outcome (HACAT [2]) | Potency (HEK293T)

CC(C)C1=CCC(C)(O)C(OC2OC(CO)C(O)C(O)C2O)C1 (centres undefined)
inactive: max response (CRL-7250) -1.73% | outcome (HEK293) | outcome (HaCat [1]) | outcome (KB-3-1) | outcome (NIH3T3) | outcome (HACAT [2]) | Potency (HEK293T)

O=C(OCc1cccc(O)c1O[C@@H]1O[C@H](CO)[C@@H](O)[C@H](O)[C@H]1O)C1(O)C(=O)C2C=CC1C1C=CC(=O)C(O)(C(=O)OCc3cccc(O)c3O[C@@H]3O[C@H](CO)[C@@H](O)[C@H](O)[C@H]3O)C21 (some centres undefined)
inactive: max response (CRL-7250) -8.04% | outcome (HEK293) | outcome (HaCat [1]) | outcome (KB-3-1) | max response (NIH3T3) 3.82% | outcome (HACAT [2]) inactive [at 9.27 µM] | outcome (HEK293T) inactive [at 9.27 µM]

COC(=O)C1=COC(OC2OC(CO)C(O)C(O)C2O)C2C1CC(OC(=O)C(O)CC(=O)O)C2C (centres undefined)
inactive: max response (CRL-7250) -2.72% | outcome (HEK293) | outcome (HaCat [1]) | outcome (KB-3-1) | outcome (NIH3T3) | outcome (HACAT [2]) inactive [at 17.4 µM] | Potency (HEK293T)

CCC(CCO[C@@H]1O[C@H](CO[C@H]2OC[C@](O)(CO)[C@H]2O)[C@@H](O)[C@H](O)[C@H]1O)C(C)(C)O (some centres undefined)
inactive: max response (CRL-7250) -2.81% | outcome (HEK293) | outcome (HaCat [1]) | outcome (KB-3-1) | max response (NIH3T3) 1.97% | outcome (HACAT [2]) inactive [at 17.4 µM] | Potency (HEK293T)

CCC/C=C/C(=O)O[C@H]1CC(C)(C)CC2[C@]13[C@H](O)O[C@@]21CCC2[C@@]4(C)CC[C@H](O[C@@H]5O[C@H](C(=O)O)[C@@H](O)[C@H](O[C@@H]6O[C@H](CO)[C@H](O)[C@H](O)[C@H]6O[C@@H]6O[C@@H](C)[C@H](O)[C@@H](O)[C@H]6O[C@@H]6OC[C@](O)(CO)[C@H]6O)[C@H]5O[C@@H]5O[C@H](CO)[C@H](O)[C@H](O)[C@H]5O)C(C)(C)C4CC[C@@]2(C)[C@]1(C)C[C@H]3OC(C)=O (some centres undefined)
inactive: max response (CRL-7250) -6.81% | outcome (HEK293) | outcome (HaCat [1]) | max response (KB-3-1) 6.11% | max response (NIH3T3) 0.954% | outcome (HACAT [2]) inactive [at 9.27 µM] | outcome (HEK293T) inactive [at 9.27 µM]

CC(=O)O[C@@H]1[C@H](O[C@@H]2O[C@H](CO)[C@@H](O)[C@H](O)[C@H]2O)[C@@H](O[C@@H]2O[C@@H](C)[C@H](O)[C@@H](O[C@@H]3O[C@H](CO)[C@@H](O)[C@H](O)[C@H]3O)[C@H]2O)[C@H](OC(=O)C23CCC4(C)C(=CCC5C6(C)CC(O)C(O[C@@H]7O[C@H](C(=O)O)[C@@H](O)[C@H](O)[C@H]7O)C(C)(C(=O)O)C6CCC54C)C2CC(C)(C)CC3O)O[C@@H]1C (some centres undefined)
inactive: max response (CRL-7250) -7.88% | outcome (HEK293) | outcome (HaCat [1]) | outcome (KB-3-1) | outcome (NIH3T3) | outcome (HACAT [2]) inactive [at 9.27 µM] | outcome (HEK293T) inactive [at 9.27 µM]

O=C1[C@H](O[C@@H]2O[C@H](CO)[C@@H](O)[C@H](O)[C@H]2O)Oc2ccccc2N1O
inactive: max response (CRL-7250) 1.51% | outcome (HEK293) | outcome (HaCat [1]) | max response (KB-3-1) 3.12% | max response (NIH3T3) 0.0797% | outcome (HACAT [2]) | Potency (HEK293T)

CC(C)CC(=O)OC[C@H]1O[C@@](COC(=O)CC(C)C)(O[C@H]2O[C@H](CO)[C@@H](O)[C@H](O)[C@H]2O)[C@@H](OC(=O)CC(C)C)[C@@H]1OC(=O)CC(C)C
inactive: max response (CRL-7250) -0.942% | outcome (HEK293) | outcome (HaCat [1]) | max response (KB-3-1) 9.19% | outcome (NIH3T3) | outcome (HACAT [2]) inactive [at 17.4 µM] | Potency (HEK293T)

C/C=C(\C)C(=O)OC[C@H]1O[C@H](O[C@H]2O[C@H](CO)[C@@H](OC(=O)/C(C)=C/C)[C@H](O)[C@H]2O[C@@H]2O[C@H](CO)[C@@H](O)[C@H](O)[C@H]2O)[C@H](O[C@@H]2O[C@H](CO)[C@@H](O)[C@H](O)[C@H]2O)[C@@H](O)[C@@H]1O
inactive: max response (CRL-7250) -3.07% | outcome (HEK293) | outcome (HaCat [1]) | max response (KB-3-1) 8.89% | max response (NIH3T3) 2.61% | outcome (HACAT [2]) inactive [at 9.27 µM] | outcome (HEK293T) inactive [at 9.27 µM]

CC(NC(=O)CC(=O)O)c1nc2ccccc2c(=O)[nH]1 (centres undefined)
inactive: max response (CRL-7250) -1.93% | outcome (HEK293) | outcome (HaCat [1]) | outcome (KB-3-1) | outcome (NIH3T3) | outcome (HACAT [2]) | Potency (HEK293T)

O=c1ccn(C2OC(CO)C(O)C2O)c(=O)[nH]1 (centres undefined)
inactive: outcome (CRL-7250) | outcome (HEK293) | outcome (HaCat [1]) | outcome (KB-3-1) | max response (NIH3T3) 1.59% | outcome (HACAT [2]) | Potency (HEK293T)

COC(=O)C1C(c2ccc(O)cc2)C(C(=O)OC)C1c1ccc(O)cc1 (centres undefined)
inactive: max response (CRL-7250) -3.45% | outcome (HEK293) | outcome (HaCat [1]) | outcome (KB-3-1) | outcome (NIH3T3) | outcome (HACAT [2]) | Potency (HEK293T)

COc1cc(C2Oc3c(OC)cc(CCCO[C@@H]4O[C@H](CO)[C@@H](O)[C@H](O)[C@H]4O)cc3C2CO)ccc1O (some centres undefined)
inactive: max response (CRL-7250) -0.0218% | outcome (HEK293) | outcome (HaCat [1]) | max response (KB-3-1) 1.37% | max response (NIH3T3) 3.22% | outcome (HACAT [2]) inactive [at 17.4 µM] | Potency (HEK293T)

CO[C@H]1C=C2C(CC[C@H](O[C@@H]3O[C@H](CO)[C@@H](O)[C@@H](O)[C@H]3O)C2(C)C)[C@]2(C)CC[C@]3(C)C([C@H](C)C(O)C(C=C(C)C)O[C@@H]4O[C@H](CO)[C@@H](O)[C@@H](O)[C@H]4O)CC[C@@]3(C)C12 (some centres undefined)
inactive: max response (CRL-7250) -4.36% | outcome (HEK293) | outcome (HaCat [1]) | max response (KB-3-1) 6.33% | max response (NIH3T3) 3.68% | outcome (HACAT [2]) inactive [at 9.27 µM] | outcome (HEK293T) inactive [at 9.27 µM]

CC1(C)CC[C@]2(C(=O)O)CC[C@]3(C)C(=CCC4[C@@]5(C)CCC(O[C@@H]6OC[C@H](O)[C@H](O)[C@H]6O[C@@H]6O[C@H](CO)[C@@H](O)[C@H](O)[C@H]6O)[C@@](C)(CO)C5CC[C@]43C)[C@@H]2C1 (some centres undefined)
inactive: max response (CRL-7250) -0.0042% | outcome (HEK293) | outcome (HaCat [1]) | max response (KB-3-1) 4.54% | max response (NIH3T3) 2.38% | outcome (HACAT [2]) inactive [at 17.4 µM] | Potency (HEK293T)

CC1=C2C=C(CO)C(CO)CCC2(C)CCC1=O (centres undefined)
inactive: max response (CRL-7250) -3.34% | outcome (HEK293) | outcome (HaCat [1]) | outcome (KB-3-1) | max response (NIH3T3) -1.32% | outcome (HACAT [2]) | Potency (HEK293T)

O=C(O)c1cc(O[C@@H]2O[C@H](CO[C@@H]3OC[C@@H](O)[C@H](O)[C@H]3O)[C@@H](O)[C@H](O)[C@H]2O)c2ccccc2c1O
inactive: max response (CRL-7250) 3.92% | outcome (HEK293) | outcome (HaCat [1]) | outcome (KB-3-1) | max response (NIH3T3) -7.85% | outcome (HACAT [2]) inactive [at 17.4 µM] | Potency (HEK293T)

C[C@]1(OC(=O)/C=C/c2ccccc2)C[C@H](O)[C@]2(O)C=CO[C@@H](O[C@@H]3O[C@H](CO)[C@@H](O)[C@H](O)[C@H]3O)C12 (some centres undefined)
inactive: outcome (CRL-7250) | outcome (HEK293) | outcome (HaCat [1]) | max response (KB-3-1) 4.61% | outcome (NIH3T3) | outcome (HACAT [2]) inactive [at 17.4 µM] | Potency (HEK293T)
